# Values joined by “and” are separate entries in the source; they are usually repeats but may differ in a detail not shown here. Equal entries are not always repeated. In all, about 2,900 compounds were measured (“NF-kB SEAP reporter activity, fold change vs agonist alone”: median about 0.99, highest 2% from about 2.6 on). Shown is part of a subset that was picked to be rich in the highest values.
# Key:
# [1] = tested on: RAW-Dual; assay: NF-kB SEAP reporter activity, fold change vs agonist alone; higher = enhanced NF-kB activity; conditions: library stock concentration (final ~1000-fold dilution): 10 mM
# Summary of the method: (§1)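 Supernatant from RAW-Dual macrophages was read after 20 hours for IRF by QuantiLuc luminescence and for NF-κB by QuantiBlue absorbance at 620 nm. The cells (50,000 cells/well in DMEM, 384-well plates, 37 °C, 5% CO2) had received 50 nL of library stock by pin tool and, 1 h later, a PRR agonist. Reporter activity is expressed relative to agonist-alone wells as fold change, and wells were flagged cytotoxic if IncuCyte confluency was under 70% of agonist controls in both mask sets.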
# [2] = tested on: RAW-Dual; assay: NF-kB SEAP reporter activity, fold change vs agonist alone; cytotoxicity flag (confluency mask): not cytotoxic; library stock concentration (final ~1000-fold dilution): 10 mM; higher = enhanced NF-kB activity
# Summary of the method: as §1
# [3] = tested on: RAW-Dual; assay: NF-kB SEAP reporter activity, fold change vs agonist alone; cytotoxicity flag (confluency mask): cytotoxic (confluency <70% of control); library stock concentration (final ~1000-fold dilution): 10 mM; higher = enhanced NF-kB activity
# Summary of the method: as §1
# [4] = cytotoxicity flag (confluency mask): not cytotoxic, agonist: Imiquimod (TLR7) […]
# [5] = cytotoxicity flag (confluency mask): not cytotoxic, agonist: MPLA (TLR4) […]
# [6] = agonist: ODN 1826 (TLR9) 0.5 ug/mL
# [7] = agonist: Pam2CSK4 (TLR2/6) 0.1 ug/mL
# [8] = agonist: Pam3CSK4 (TLR2/1) 0.1 ug/mL
smiles,measurement,setting,value
COc1cc(C)[nH]c(=O)c1CNC(=O)c1c(C)n(C(C)C2CCOCC2)c2ccccc12 (configuration not stated),NF-kB SEAP reporter activity,[1]; [4],0.902
same,NF-kB SEAP reporter activity,[1]; [5],1.02
same,NF-kB SEAP reporter activity,[2]; agonist: LPS (TLR4) 0.1 ug/mL,1.26
same,NF-kB SEAP reporter activity,[2]; [6],1.05
same,NF-kB SEAP reporter activity,[2]; [7],0.992
same,NF-kB SEAP reporter activity,[2]; [8],0.786
Cl[Te]1(Cl)(Cl)OCCO1.N,NF-kB SEAP reporter activity,[1]; [4],0.792
same,NF-kB SEAP reporter activity,[1]; [5],0.899
same,NF-kB SEAP reporter activity,[2]; agonist: LPS (TLR4) 0.1 ug/mL,1.39
same,NF-kB SEAP reporter activity,[2]; [6],0.846
same,NF-kB SEAP reporter activity,[2]; [7],0.912
same,NF-kB SEAP reporter activity,[2]; [8],1.28
CCCCCCC[n+]1ccc(-c2cc[n+](CCCCCCC)cc2)cc1,NF-kB SEAP reporter activity,[1]; [4],1.32
same,NF-kB SEAP reporter activity,[1]; [5],2.11
same,NF-kB SEAP reporter activity,[2]; agonist: LPS (TLR4) 0.1 ug/mL,3.95
same,NF-kB SEAP reporter activity,[2]; [6],1.17
same,NF-kB SEAP reporter activity,[2]; [7],1.02
same,NF-kB SEAP reporter activity,[2]; [8],1.14
CCCCCc1cc(O)cc(O)c1,NF-kB SEAP reporter activity,[1]; [5],0.946
same,NF-kB SEAP reporter activity,[2]; agonist: LPS (TLR4) 0.1 ug/mL,1.11
same,NF-kB SEAP reporter activity,[2]; [6],0.427
same,NF-kB SEAP reporter activity,[2]; [7],0.966
same,NF-kB SEAP reporter activity,[2]; [8],0.739
O=C([O-])C(Cl)Cl.[Na+],NF-kB SEAP reporter activity,[2]; agonist: LPS (TLR4) 0.1 ug/mL,1.11 and 0.906
same,NF-kB SEAP reporter activity,[2]; [6],1.14 and 0.982
same,NF-kB SEAP reporter activity,[2]; [7],1.11 and 0.989
same,NF-kB SEAP reporter activity,[2]; [8],1.19 and 1.32
CCNc1nc(Cl)nc(NC(C)C)n1,NF-kB SEAP reporter activity,[1]; [5],1.29
same,NF-kB SEAP reporter activity,[2]; agonist: LPS (TLR4) 0.1 ug/mL,1.55
same,NF-kB SEAP reporter activity,[2]; [6],1.4
same,NF-kB SEAP reporter activity,[2]; [7],1.5
same,NF-kB SEAP reporter activity,[2]; [8],1.67
COc1ccc2c(c1OC)CN1CCc3cc4c(cc3C1C2)OCO4 (configuration not stated),NF-kB SEAP reporter activity,[1]; [5],1
same,NF-kB SEAP reporter activity,[2]; agonist: LPS (TLR4) 0.1 ug/mL,1.21
same,NF-kB SEAP reporter activity,[2]; [6],1.04
same,NF-kB SEAP reporter activity,[2]; [7],0.89
same,NF-kB SEAP reporter activity,[2]; [8],1.26
COc1cc(C2c3cc4c(cc3C(O)C3COC(=O)C23)OCO4)cc(OC)c1OC (configuration not stated),NF-kB SEAP reporter activity,"[1]; cytotoxicity flag (confluency mask): cytotoxic (confluency <70% of control), agonist: Imiquimod (TLR7) […]",1.61
same,NF-kB SEAP reporter activity,"[1]; cytotoxicity flag (confluency mask): cytotoxic (confluency <70% of control), agonist: MPLA (TLR4) […]",1.92
same,NF-kB SEAP reporter activity,[3]; agonist: LPS (TLR4) 0.1 ug/mL,5.49
same,NF-kB SEAP reporter activity,[3]; [6],2.81
same,NF-kB SEAP reporter activity,[3]; [7],1.6
same,NF-kB SEAP reporter activity,[3]; [8],2.18
COc1cc(C2c3cc4c(cc3C(O)C3COC(=O)C23)OCO4)cc(OC)c1O (configuration not stated),NF-kB SEAP reporter activity,[1]; [4],2.53
same,NF-kB SEAP reporter activity,[1]; [5],2.24
same,NF-kB SEAP reporter activity,[2]; agonist: LPS (TLR4) 0.1 ug/mL,3.91
same,NF-kB SEAP reporter activity,[2]; [6],3.47
same,NF-kB SEAP reporter activity,[2]; [7],2.24
same,NF-kB SEAP reporter activity,[2]; [8],2.24
CC[N+](C)(CC)CCOC(=O)C(O)(c1ccccc1)c1ccccc1,NF-kB SEAP reporter activity,[1]; [5],1.01
same,NF-kB SEAP reporter activity,[2]; agonist: LPS (TLR4) 0.1 ug/mL,0.821
same,NF-kB SEAP reporter activity,[2]; [6],0.989
same,NF-kB SEAP reporter activity,[2]; [7],0.934
same,NF-kB SEAP reporter activity,[2]; [8],1.39
COc1cc(-n2c(S)nc3ccccc3c2=O)c(Cl)cc1Cl,NF-kB SEAP reporter activity,[1]; [4],0.851
same,NF-kB SEAP reporter activity,[1]; [5],0.953
same,NF-kB SEAP reporter activity,[2]; agonist: LPS (TLR4) 0.1 ug/mL,1.4
same,NF-kB SEAP reporter activity,[2]; [6],0.842
same,NF-kB SEAP reporter activity,[2]; [7],0.849
same,NF-kB SEAP reporter activity,[2]; [8],0.826
CCC1(c2c[nH]cn2)Cc2ccccc2C1.Cl,NF-kB SEAP reporter activity,[1]; [5],0.931
same,NF-kB SEAP reporter activity,[2]; agonist: LPS (TLR4) 0.1 ug/mL,0.796
same,NF-kB SEAP reporter activity,[2]; [6],0.745
same,NF-kB SEAP reporter activity,[2]; [7],0.9
same,NF-kB SEAP reporter activity,[2]; [8],0.997
CN1C2CCC1CC(=O)C2,NF-kB SEAP reporter activity,[1]; [4],1.66
same,NF-kB SEAP reporter activity,[1]; [5],1.16
same,NF-kB SEAP reporter activity,[2]; agonist: LPS (TLR4) 0.1 ug/mL,0.911
same,NF-kB SEAP reporter activity,[2]; [6],1.6
same,NF-kB SEAP reporter activity,[2]; [7],1
same,NF-kB SEAP reporter activity,[2]; [8],1.54
CCC1CN2CCC3(C(=O)Nc4ccccc43)C2CC1/C(=C\OC)C(=O)OC (configuration not stated),NF-kB SEAP reporter activity,[1]; [4],0.907
same,NF-kB SEAP reporter activity,[1]; [5],1.25
same,NF-kB SEAP reporter activity,[2]; agonist: LPS (TLR4) 0.1 ug/mL,1.1
same,NF-kB SEAP reporter activity,[2]; [6],0.873
same,NF-kB SEAP reporter activity,[2]; [7],0.87
same,NF-kB SEAP reporter activity,[2]; [8],0.852

# Reference: the supplement of paper PMC10037445
